Shown are actives, neighbours in structure and some others; about 7.9% of the full set was active somewhere.
MCF10A rerep: DNA re-replication induction in MCF 10a cells | MCF 10A DNA re-replication, Hoechst nuclear intensity, 48 h | Potency, µM (doses to about 46.1 µM), most hits filed as activators | 2.9% of 350,000 active; note: nearly all actives have a fitted effect of over 50% in size
HT1080 IDH1KD tx: toxicity to HT-1080 IDH1 knockdown cells (counter line); HT-1080 IDH1 knockdown viability, ATP luminescence, 48 h; Potency, µM (series often up to 46.1 µM), hits mostly cytotoxic; 2% of 360,000 active
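IDH1KD HT-1080 cells, 750/well, RPMI + 5% FBS; compound pinned after 2 h settling; 48 h, 37 °C; CellTiter-Glo luminescence; % activity normalised to DMSO and no-cell wells; curves fitted, classed by r2 and efficacy.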
HT1080-NT tox: kills 2HG-producing HT-1080-NT fibrosarcoma cells; HT-1080-NT fibrosarcoma viability, CellTiter-Glo ATP luminescence, 48 h; Potency, µM (highest dose often 46.1 µM), most hits filed as cytotoxic; 1.6% of 360,000 active; AID 686970;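 note: NT is the 2HG producing partner of a matched IDH1 knockdown line; nearly all actives have a fitted effect of over 55% in size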
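750 cells/well, RPMI + 5% FBS; 2 h settle, compound pin-transfer, 48 h at 37 degrees C. CellTiter-Glo 10 min RT, luminescence. Normalized to DMSO and media-only wells.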
KB-3-1 cytotox: kills parental KB-3-1 adenocarcinoma cells. Potency, µM (series often up to 46.1 µM), usual class: cytotoxic. AID 1347075. 1.4% of 400,000 active. KB-3-1 viability, CellTiter-Glo ATP luminescence, 72 h; note: nearly all actives have a fitted effect of over 60% in size
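Luminescent ATP read-out (CellTiter-Glo) measures survival of drug-naive KB-3-1 cells after 72 h compound exposure at 37 °C. Titration series was screened from lowest to highest concentration, with DMSO vehicle plates as background controls.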
SW480 rerep: inducers of DNA re-replication in SW480 colon cancer cells; SW480 DNA re-replication, Hoechst DNA content imaging, 48 h; Potency, µM (doses to about 46.1 µM), hits mostly activators; 1.8% of 340,000 active; note: nearly all actives have a fitted effect of over 55% in size
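250 cells/well; 23 nL cpd via pin tool; 48 hr, 37 C, 5% CO2; Hoechst 40 min; imager read of total nuclear intensity, ex 405/em 500-530 nm.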
KB-V1 MDR tox: kills drug-selected multidrug resistant KB-V1 cells. KB-V1 MDR cells viability, CellTiter-Glo, 72 h. Potency, µM (doses to about 46.1 µM), usual class: cytotoxic. 3.4% of 400,000 active. AID 1347076; note: nearly all actives have a fitted effect of over 60% in size
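Cytotoxicity via CellTiter-Glo luminescence after 72 h compound exposure at 37 degrees C. Cells: drug-selected KB-V1 line, DMEM phenol-red free plus 10% FBS. Compounds tested at multiple concentrations; normalized data fitted to concentration-effect curves.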
A number is an active result; ! = not confirmed by another sample; [ ] = remark or other dose. Calls come from the whole dose curve; as a rule, active = well fitted curve in the direction sought with a large enough effect; inconclusive = small, poorly fitted or top-dose-only effect, or another doubt; inactive = no such curve, though single readings can be large; an effect the other way counts as inactive or inconclusive.

What do the screens show for `O=C(O)c1ccc2c(c1)S(=O)(=O)c1cc(N3CCN(c4cnccn4)CC3)ccc1C2=O`?
HT1080 IDH1KD tx: inactive; HT1080-NT tox: inactive; KB-3-1 cytotox: inactive; KB-V1 MDR tox: inactive

What do the screens show for `CCOc1ccccc1N1CCN(C2=C(NS(=O)(=O)c3cccs3)C(=O)c3ccccc3C2=O)CC1`?
MCF10A rerep: 23µM; HT1080 IDH1KD tx: inconclusive; HT1080-NT tox: inconclusive; KB-3-1 cytotox: inconclusive; SW480 rerep: inactive; KB-V1 MDR tox: inconclusive

What do the screens show for `CCOc1ccc(NC(=O)CN(C)CC(=O)Nc2ccccc2SC)cc1OCC`?
MCF10A rerep: inactive; HT1080 IDH1KD tx: inactive; HT1080-NT tox: inactive; KB-3-1 cytotox: inactive; SW480 rerep: inactive; KB-V1 MDR tox: 3.7µM

Results for N#CC1=C(N)N(c2ccc(Cl)cc2)C2=C(C(=O)CCC2)C1c1cc(CN2CCOCC2)cs1 (stereo not given) ?
KB-3-1 cytotox: inactive; KB-V1 MDR tox: inconclusive

Results for COc1ccc(C)cc1NC(=O)COc1cc(=O)n(C)c2ccccc12 ?
KB-3-1 cytotox: inactive; KB-V1 MDR tox: inconclusive

Results for Cc1ccc(COc2ccc(CNCCCN3CCCCCC3=O)cc2)cc1 ?
MCF10A rerep: inconclusive; HT1080 IDH1KD tx: inactive; HT1080-NT tox: inactive; KB-3-1 cytotox: inconclusive; SW480 rerep: 18.4µM; KB-V1 MDR tox: inactive

Results for Cc1nn(C(C)(C)C)c(OC(=O)C2CCCC2)c1S(=O)(=O)c1ccccc1 ?
MCF10A rerep: inconclusive; HT1080 IDH1KD tx: inconclusive; HT1080-NT tox: inconclusive; KB-3-1 cytotox: 21µM; SW480 rerep: inactive; KB-V1 MDR tox: inconclusive

Results for COc1cc(OC)c(N(C)C(=O)Nc2cn(CC(C)C)c(=O)c3ccccc23)cc1Cl ?
KB-3-1 cytotox: inactive; KB-V1 MDR tox: inactive

Results for COc1ccc(C(=O)Nc2cccc(OC)c2)cc1 ?
MCF10A rerep: inactive; HT1080 IDH1KD tx: inactive; HT1080-NT tox: inactive; KB-3-1 cytotox: inconclusive; SW480 rerep: inactive; KB-V1 MDR tox: inactive

What do the screens show for `CCc1cccc(NC(=O)Cn2c(=O)n(CC3CCC(C(=O)NCCc4ccccc4)CC3)c(=O)c3ccccc32)c1` (stereo not given)?
KB-3-1 cytotox: 15µM; KB-V1 MDR tox: inactive

How did COc1ccc(/C=C/c2ccnc3ccccc23)c(OC)c1 do in these assays?
KB-3-1 cytotox: inconclusive; KB-V1 MDR tox: inactive

How did COC(=O)c1cc(-c2ccc(OC)c(OC)c2)c2c(=O)[nH]c(=O)n(C)c2n1 do in these assays?
MCF10A rerep: 6.5µM; HT1080 IDH1KD tx: inactive; HT1080-NT tox: inactive; KB-3-1 cytotox: inactive; SW480 rerep: inactive; KB-V1 MDR tox: inactive

Results for CCOC(=O)C1=CC[C@@H](c2ccccc2C(F)(F)F)N(S(=O)(=O)c2ccc(C)cc2)[C@H]1c1ccc(C#N)cc1 ?
HT1080 IDH1KD tx: inactive; HT1080-NT tox: inactive; KB-3-1 cytotox: inactive; KB-V1 MDR tox: inactive

What do the screens show for `COc1ccc(CCNC(=O)c2c(C)nn(-c3ccc(F)cc3)c2-n2cccc2)cc1OC`?
KB-3-1 cytotox: 5.8µM; KB-V1 MDR tox: 5.2µM

What do the screens show for `CC1=C(C(=O)N(C)C)C(c2ccc(Cl)c(Cl)c2)NC(=O)N1` (stereo not given)?
MCF10A rerep: inactive; HT1080 IDH1KD tx: inactive; HT1080-NT tox: inactive; KB-3-1 cytotox: inactive; SW480 rerep: inactive; KB-V1 MDR tox: inactive

What do the screens show for `Cc1cc(S(=O)(=O)NCc2ccccc2)ccc1OCC(=O)NCc1ccccn1`?
MCF10A rerep: inactive; HT1080 IDH1KD tx: inactive; HT1080-NT tox: inactive; KB-3-1 cytotox: inactive; SW480 rerep: inactive; KB-V1 MDR tox: inconclusive

How did CC(=O)OCON[N+]([O-])=NC(C)C do in these assays?
KB-3-1 cytotox: inactive; KB-V1 MDR tox: inactive

How did O=C(CCc1ccccc1)NC(NC(=S)Nc1ccc(Cl)cc1)C(Cl)(Cl)Cl (stereo not given) do in these assays?
MCF10A rerep: inactive; HT1080 IDH1KD tx: inconclusive; HT1080-NT tox: inconclusive; KB-3-1 cytotox: 18.4µM; SW480 rerep: inconclusive; KB-V1 MDR tox: inactive

What do the screens show for `N#CC[n+]1cccc(Br)c1`?
KB-3-1 cytotox: inactive; KB-V1 MDR tox: inactive

What do the screens show for `O=C(NCC1CCCO1)c1ccc2c(=O)n(Cc3ccc(Cl)cc3)c(=S)[nH]c2c1` (stereo not given)?
MCF10A rerep: inactive; HT1080 IDH1KD tx: inactive; HT1080-NT tox: inactive; KB-3-1 cytotox: inactive; SW480 rerep: inactive; KB-V1 MDR tox: inactive

Results for CCOC(=O)c1sc(NC(=O)c2cccs2)cc1C ?
MCF10A rerep: inactive; HT1080 IDH1KD tx: inconclusive; HT1080-NT tox: inactive; KB-3-1 cytotox: inactive; SW480 rerep: inactive; KB-V1 MDR tox: inconclusive

Results for CCCCN1CCCc2cc(CN(CCCN3CCOCC3)C(=O)Nc3ccc(OCC)cc3)ccc21 ?
KB-3-1 cytotox: inactive; KB-V1 MDR tox: inactive

How did O=C(Nc1ccc(S(=O)(=O)Nc2cnc3ccccc3n2)cc1)c1ccc(F)cc1 do in these assays?
MCF10A rerep: inactive; HT1080 IDH1KD tx: inactive; HT1080-NT tox: inactive; KB-3-1 cytotox: inactive; SW480 rerep: 7.3µM; KB-V1 MDR tox: inactive

What do the screens show for `COc1cccc(C(=O)Nc2ccc(-c3nc4ccccc4[nH]3)cc2)c1`?
KB-3-1 cytotox: inactive; KB-V1 MDR tox: inactive

How did CC(=O)N1CCN(c2ccc(NC(=S)NC(=O)c3ccccc3)cc2)CC1 do in these assays?
MCF10A rerep: inconclusive; HT1080 IDH1KD tx: inactive; HT1080-NT tox: inactive; KB-3-1 cytotox: inactive; SW480 rerep: inactive; KB-V1 MDR tox: 3.7µM

What do the screens show for `CCc1ccc(/C=C2/SC(N3CCOCC3)=NC2=O)cc1`?
MCF10A rerep: inactive; HT1080 IDH1KD tx: inactive; HT1080-NT tox: inactive; KB-3-1 cytotox: inactive; SW480 rerep: inactive; KB-V1 MDR tox: inactive

What do the screens show for `O=C1C=CC(=O)N1CCCCCCN1C(=O)C=CC1=O`?
MCF10A rerep: 3.66µM; HT1080 IDH1KD tx: inconclusive; HT1080-NT tox: inconclusive; KB-3-1 cytotox: inconclusive; SW480 rerep: 11.6µM; KB-V1 MDR tox: 18.4µM

Results for O=C(Nc1ccc(Cl)cc1)C1CCC(=O)N1Cc1ccccc1Cl (stereo not given) ?
MCF10A rerep: inactive; HT1080 IDH1KD tx: inactive[9.24 µM]; HT1080-NT tox: inactive; KB-3-1 cytotox: inactive; SW480 rerep: inactive; KB-V1 MDR tox: inconclusive

What do the screens show for `CCn1c(=O)c2cc(C(=O)NCCOC)sc2c2ccccc21`?
MCF10A rerep: inactive; HT1080 IDH1KD tx: inactive; HT1080-NT tox: inactive; KB-3-1 cytotox: inactive; SW480 rerep: inactive; KB-V1 MDR tox: inactive
